Screens deposited in PubChem by Broad Institute.
The list is not random: actives were taken first. Their share in the collection is about 2.2%.
miR122 inh = blocks miR-122 activity in Huh7 sensor cells; actives 0.3% (n = 340,000); activation (reporter increase), % at 12.5 µM; Huh7 miR-122 Renilla luciferase sensor, 48 h; neutral wells = 0, positive control = 100;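 active means mean replicate activation score at least 90 and every replicate individually at or above 90; inconclusive means only one of the two criteria met; inactive means neither criterion met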;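 further: higher luciferase means less miR-122 activity so hits act as miR-122 inhibitors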
C2C12 statin = suppressors of simvastatin-induced myotoxicity in C2C12 myotubes; ATP luminescence, 48 h; scaled: DMSO 0, geranylgeraniol control 100; rescue of ATP level, % at 7.49 µM; actives 0.78% (n = 330,000); AID 602340;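 active means mean ATP rescue above about 67%, or every replicate alone reaching that limit, limit read from the data, passing the limit was not always enough; inconclusive means no clear call, values can overlap the other calls; inactive means mean under the limit and some replicate under it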;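 further: myotubes were challenged with 10 µM simvastatin during compound exposure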
DENV2 CPE rescue = protects cells from dengue virus 2 cytopathic effect. DENV2-infected cells, cytopathic effect rescue, plate reader. CPE inhibition, % at 9.99 µM. actives 1.7% (n = 350,000). AID 651640; in the data active means CPE inhibition above about 20%, passing the limit was not always enough; inconclusive means no clear call, values can overlap the other calls; tested in BHK-21 cells
PvdQ inh = blocks Pseudomonas aeruginosa PvdQ acylase activity; actives 0.063% (n = 340,000); AID 488965; inhibition, % at 10 µM; purified PvdQ acylase, fluorescence plate reader; in the data active means inhibition above about 30%, passing the limit was not always enough; inconclusive means no clear call, values can overlap the other calls
PGC1a acetyl inh = modulators of PGC1a acetylation; U2OS PGC1a acetylation, AlphaScreen anti-acetyl-lysine; with virally co-expressed GCN5 acetyltransferase; inhibition, % at 15.6 µM; actives 0.17% (n = 350,000);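 active means every replicate shows inhibition of at least 40%; inconclusive means mean inhibition at least 40% but some replicate below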
Numbers stand for hits; n = inactive; u = inconclusive; x = no result given; [ ] = another dose, or the depositor's remark.

SMILES	miR122 inh	C2C12 statin	DENV2 CPE rescue	PvdQ inh	PGC1a acetyl inh
CC(C)(C)[C@H]1C=C(C(=O)N2CCCCCCC2)O[C@@H](OCc2ccc(CO)cc2)C1	x	x	28.9	x	n
CS(=O)(=O)N1[C@@H]2CNC[C@H]1C2c1ccc(-c2ccccc2)cc1 (some centres undefined)	x	x	80	x	n
O=C(COC(=O)c1ccc(Cl)nc1)Nc1ccc(N2CCCCC2)cc1	n	n	62	n	x
CO[C@H]1CN(C)C(=O)c2ccc(NC(C)=O)cc2OC[C@@H](C)N(Cc2ccncc2)C[C@@H]1C	n	n	n	x	n
CCN(Cc1ccncc1)C(=O)c1ccco1	n	x	25.5	n	n
CC(C)Sc1nc(SCC(=O)NCc2ccco2)c2c3c(sc2n1)COC(C)(C)C3	n	129	x	n	n
O=C(CN1CCOCC1)N1CCCCN2[C@@H](CO)[C@H](c3ccc(C#Cc4ccccc4F)cc3)[C@@H]2C1	n	n	x	x	n
Cc1ccc(S(=O)(=O)NCc2ccncc2)cc1C	n	n	n	n	x
Fc1ccccc1NC(=S)NCCc1ccccc1	n	156	x	n	n
C[C@H](CO)N1C[C@H](C)[C@H](CN(C)Cc2ccccc2)Oc2ccc(NS(=O)(=O)c3cccs3)cc2C1=O	n	n	n	x	n
COc1ccc(N2C(=O)C(CC(N)=O)N(NC(=O)c3cccc(OC)c3)C2=S)cc1 (centres undefined)	x	x	30.8	n	n
CO[C@H]1CN(C)C(=O)c2ccc(NC(=O)c3ccc(Oc4ccccc4)cc3)cc2OC[C@@H](C)NC[C@H]1C	n	n	31.4	x	n
C[C@@H]1CN([C@H](C)CO)C(=O)c2cc(NC(=O)Nc3ccc(F)cc3)ccc2O[C@H]1CN(C)C	n	n	n	x	n
COc1ccc(CN2CCNC(=O)C2CC(=O)NCC2CCOCC2)c(C)c1C (centres undefined)	x	n	89	n	x
O=C(Cc1ccccc1)N1CC(=O)N2[C@H](CO)[C@@H](c3ccc(C#Cc4ccccc4)cc3)[C@H]2C1	x	x	n	x	n
CCC(=O)N1CCC2(CC1)CN(C(=O)CN1CCOCC1)[C@H](CO)c1c2c2ccc(OC)cc2n1C	x	x	n	x	x
CN(C[C@H](Cc1ccccc1)N(C[C@@H](CC1CCCCC1)N(CCc1ccccc1)N=O)N=O)N=O	n	n	57	n	x
Cc1cccc(C(=O)Nc2ccc(C(=O)/C=C/c3cccnc3)cc2)c1	n	n	x	n	53.6
C[C@@H]1CN([C@@H](C)CO)C(=O)CCCn2cc(nn2)CO[C@H]1CN(C)S(=O)(=O)c1ccc(Oc2ccccc2)cc1	n	n	n	x	n
CCNC(=O)[C@@H]1[C@@H](CO)[C@@H]2Cn3c(ccc(-c4ccccc4F)c3=O)[C@@H]2N1C(C)=O	n	n	n	x	x
CCOC(=O)c1ccc(NC(=O)N2CCc3ccccc32)cc1	n	72	x	n	n
O=C(C[C@@H]1CC[C@@H]2[C@H](COC[C@@H](O)CN2S(=O)(=O)c2cccc(Cl)c2)O1)NCCCN1CCOCC1	n	n	n	x	n
Cn1c(CCNC(=O)c2cccs2)nnc1SCC(=O)Nc1nc(-c2ccccc2)cs1	n	n	n	n	x
COc1ccc(S(=O)(=O)N2CCCCCC2)cc1C(=O)N(C)Cc1ccc(F)cc1	x	n	n	n	x
CCOC(=O)c1ccc(S(=O)(=O)N2CCN(C3CC(=O)N(c4ccc(OC)cc4)C3=O)CC2)cc1 (centres undefined)	n	n	n	n	n
SMILES	miR122 inh	C2C12 statin	DENV2 CPE rescue	PvdQ inh	PGC1a acetyl inh
C[C@H]1CN([C@@H](C)CO)S(=O)(=O)c2ccc(C3=CCCC3)cc2O[C@@H]1CN(C)S(=O)(=O)c1ccc(F)cc1	n	n	68.9	x	n
O=C1/C(=C/c2ccc([N+](=O)[O-])cc2)Oc2cc(O)ccc21	x	n	n	69	x
CCOC(=O)c1cc([N+](=O)[O-])sc1NC(=O)c1ccc(S(=O)(=O)N2CC3(C)CC2CC(C)(C)C3)cc1 (centres undefined)	n	n	30	n	n
CCOP(=O)(c1ccccc1)C(O)c1ccc([N+](=O)[O-])cc1 (centres undefined)	n	n	39	n	n
O=C(NCC[C@@H]1CC[C@@H](NS(=O)(=O)c2cccc(F)c2)[C@H](CO)O1)C1CCCCC1	x	n	n	x	n
COc1ccc(NC(=O)Nc2ccc3c(c2)C(=O)N([C@@H](C)CO)C[C@@H](C)[C@@H](CN(C)C(=O)NC2CCCCC2)OCCCC[C@H](C)O3)cc1	n	x	n	x	n
O=C(C[C@H]1C[C@@H]2c3cc(NC(=O)CC4CC4)ccc3O[C@@H]2[C@H](CO)O1)NCCc1ccccc1	n	n	n	x	n
